# PubChem BioAssay (NCATS)
# Inconclusive results are not listed. Entries that show only a call come without a potency. The source made the active and inactive calls. Calls follow the shape of the dose curve; as a rule, active = well fitted curve in the direction sought with a large enough effect; inconclusive = small, poorly fitted or top-dose-only effect, or another doubt; inactive = no such curve, though single readings can be large; an effect the other way counts as inactive or inconclusive. Peptide text beside a SMILES is read from it.
# Legend:
# [1] = Quantitative High-Throughput drug screen in 47 multiple myeloma cell lines against the NCATS MIPE library collection: H1112_PLB cell viability assay (AID 1918967; also: nearly all actives have a fitted effect of over 30% in size; also: potency is read from the fitted curve at half-maximal effect)
# Summary of the method: (§1)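 Primary qHTS used for cherry-picking: cells at 500/well, library compounds for 48 h (37C, 5% CO2), luminescent ATP assay.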
# [2] = Quantitative High-Throughput drug screen in 47 multiple myeloma cell lines against the NCATS MIPE library collection: Karpas25_ECACC cell viability assay (AID 1918968; also: nearly all actives have a fitted effect of over 35% in size; also: potency is read from the fitted curve at half-maximal effect)
# Summary of the method: as §1
# [3] = Quantitative High-Throughput drug screen in 47 multiple myeloma cell lines against the NCATS MIPE library collection: KMS20_JCRB cell viability assay (AID 1918973); also: nearly all actives have a fitted effect of over 45% in size; also: potency is read from the fitted curve at half-maximal effect
# Summary of the method: as §1
# [4] = Quantitative High-Throughput drug screen in 47 multiple myeloma cell lines against the NCATS MIPE library collection: MMM1_PLB cell viability assay (AID 1918976); also: potency is read from the fitted curve at half-maximal effect; nearly all actives have a fitted effect of over 35% in size
# Summary of the method: (§2)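 ATP-based luminescence (CellTiter-Glo, 5 min RT incubation) quantified surviving cells following two days' treatment with MIPE 4.0 agents at 37 °C, 5% CO2.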
# [5] = Quantitative High-Throughput drug screen in 47 multiple myeloma cell lines against the NCATS MIPE library collection: NCIH929_DSMZ cell viability assay (AID 1918978); also: nearly all actives have a fitted effect of over 35% in size; also: potency is read from the fitted curve at half-maximal effect
# Summary of the method: as §2
# [6] = Quantitative High-Throughput drug screen in 47 multiple myeloma cell lines against the NCATS MIPE library collection: OCIMY1_PLB cell viability assay (AID 1918979); also: nearly all actives have a fitted effect of over 35% in size
# Summary of the method: as §2
# [7] = Quantitative High-Throughput drug screen in 47 multiple myeloma cell lines against the NCATS MIPE library collection: MM1S_ATCC cell viability assay (AID 1918980); also: nearly all actives have a fitted effect of over 45% in size; also: potency is read from the fitted curve at half-maximal effect
# Summary of the method: as §2
# [8] = Quantitative High-Throughput drug screen in 47 multiple myeloma cell lines against the NCATS MIPE library collection: MM1R_ATCC cell viability assay (AID 1918981); also: nearly all actives have a fitted effect of over 35% in size; also: potency is read from the fitted curve at half-maximal effect
# Summary of the method: as §2
# [9] = Quantitative High-Throughput drug screen in 47 multiple myeloma cell lines against the NCATS MIPE library collection: KMS28PE_JCRB cell viability assay (AID 1918983); also: nearly all actives have a fitted effect of over 35% in size; also: potency is read from the fitted curve at half-maximal effect
# Summary of the method: as §2
# [10] = Quantitative High-Throughput drug screen in 47 multiple myeloma cell lines against the NCATS MIPE library collection: KMS34_JCRB cell viability assay (AID 1918985); also: nearly all actives have a fitted effect of over 40% in size; also: potency is read from the fitted curve at half-maximal effect
# Summary of the method: as §2
# [11] = Quantitative High-Throughput drug screen in 47 multiple myeloma cell lines against the NCATS MIPE library collection: OCIMY5_PLB cell viability assay (AID 1918988); also: nearly all actives have a fitted effect of over 65% in size; also: potency is read from the fitted curve at half-maximal effect
# Summary of the method: as §2
# [12] = Quantitative High-Throughput drug screen in 47 multiple myeloma cell lines against the NCATS MIPE library collection: KMS12BM_JCRB cell viability assay (AID 1918971); also: nearly all actives have a fitted effect of over 35% in size; also: potency is read from the fitted curve at half-maximal effect
# Summary of the method: (§3)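 Myeloma cell lines, 500 cells per well, exposed to MIPE 4.0 library compounds for 48 h at 37C, 5% CO2. Viability from ATP by CellTiter-Glo luminescence; normalised to DMSO (100%) and media-only (0%) wells.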
# [13] = Quantitative High-Throughput drug screen in 47 multiple myeloma cell lines against the NCATS MIPE library collection: KMS21BM_JCRB cell viability assay (AID 1918974); settings: ATP luminescence, 48 h; viability: at 45.8 µM (top of the series) unless noted; also: potency is read from the fitted curve at half-maximal effect
# Summary of the method: as §1
# [14] = Quantitative High-Throughput drug screen in 47 multiple myeloma cell lines against the NCATS MIPE library collection: KMS26_JCRB cell viability assay (AID 1918975); also: nearly all actives have a fitted effect of over 45% in size; also: potency is read from the fitted curve at half-maximal effect
# Summary of the method: as §3
# [15] = Quantitative High-Throughput drug screen in 47 multiple myeloma cell lines against the NCATS MIPE library collection: LP1_DSMZ cell viability assay (AID 1918982); also: nearly all actives have a fitted effect of over 35% in size; also: potency is read from the fitted curve at half-maximal effect
# Summary of the method: as §2
# [16] = Quantitative High-Throughput drug screen in 47 multiple myeloma cell lines against the NCATS MIPE library collection: L363_DSMZ cell viability assay (AID 1918984); also: nearly all actives have a fitted effect of over 40% in size; also: potency is read from the fitted curve at half-maximal effect
# Summary of the method: as §2
# [17] = Quantitative High-Throughput drug screen in 47 multiple myeloma cell lines against the NCATS MIPE library collection: KMS12PE_JCRB cell viability assay (AID 1918972); also: nearly all actives have a fitted effect of over 30% in size; also: potency is read from the fitted curve at half-maximal effect
# Summary of the method: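 Inhibition of cell viability is measured here. Each line was plated at 500 cells per well, treated with MIPE 4.0 drugs, kept 48 hours at 37C, then assayed for ATP content by CellTiter-Glo luminescence.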
# [18] = Quantitative High-Throughput drug screen in 47 multiple myeloma cell lines against the NCATS MIPE library collection: MOLP8_DSMZ cell viability assay (AID 1918977); also: nearly all actives have a fitted effect of over 45% in size
# Summary of the method: as §2
# [19] = Quantitative High-Throughput drug screen in 47 multiple myeloma cell lines against the NCATS MIPE library collection: OCIMY7_PLB cell viability assay (AID 1918987); also: nearly all actives have a fitted effect of over 65% in size; also: potency is read from the fitted curve at half-maximal effect
# Summary of the method: as §2
# [20] = Quantitative High-Throughput drug screen in 47 multiple myeloma cell lines against the NCATS MIPE library collection: KMS27_JCRB cell viability assay (AID 1918970); also: nearly all actives have a fitted effect of over 30% in size; also: potency is read from the fitted curve at half-maximal effect
# Summary of the method: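 KMS27_JCRB myeloma cells, 500 per well, exposed 48 h at 37 C, 5% CO2 to MIPE 4.0 compounds. Viability from ATP by CellTiter-Glo luminescence, normalized to DMSO (100%) and medium-only (0%) wells.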
Structure (SMILES),Potency [1],Potency [2],Potency [3],Potency [4],Potency [5],Potency [6],Potency [7],Potency [8],Potency [9],Potency [10],Potency [11],Potency [12],Potency [13],Potency [14],Potency [15],Potency [16],Potency [17],Potency [18],Potency [19],Potency [20]
CS(=O)(=O)OCCCCOS(C)(=O)=O,inactive,inactive,inactive,16.6 µM (active),inactive,inactive,inactive,3.72 µM (active),13.2 µM (active),inactive,5.9 µM (active),–,–,–,–,–,–,–,–,–
Cc1cc(=O)c2c(O)c3c(O)cc(=O)c4c3c3c(cc(O)c1c23)C(C)(C)C=4O,0.59 µM (active),–,0.0187 µM (active),0.372 µM (active),0.296 µM (active),–,–,4.18 µM (active),–,13.2 µM (active),8.33 µM (active),4.69 µM (active),4.18 µM (active),6.62 µM (active),5.9 µM (active),0.743 µM (active),–,–,–,–
CCOC(=O)C1=C(O)C(=O)N(Cc2ccccc2)C1,inactive,–,–,–,inactive,–,–,–,inactive,–,–,inactive,inactive,–,–,–,inactive,inactive,–,–
C[C@@H](N)C1CCC(C(=O)Nc2ccncc2)CC1 (stereo partly specified),14.8 µM (active),26.4 µM (active),inactive,–,–,–,inactive,inactive,–,inactive,11.8 µM (active),–,–,–,inactive,–,–,inactive,11.8 µM (active),–
COC(=O)C1=C(C)NC(C)=C(C(=O)OC(C)C)C1c1cccc2nonc12 (stereo unspecified),3.32 µM (active),–,20.9 µM (active),5.9 µM (active),2.64 µM (active),inactive,2.35 µM (active),inactive,–,–,inactive,18.7 µM (active),–,inactive,inactive,–,inactive,–,6.62 µM (active),inactive
O=C(c1ccccc1)c1ccc2n1CCC2C(=O)O (stereo unspecified),13.2 µM (active),–,8.33 µM (active),0.743 µM (active),5.26 µM (active),–,1.05 µM (active),2.09 µM (active),–,inactive,0.743 µM (active),inactive,inactive,1.48 µM (active),inactive,inactive,inactive,–,–,inactive
COC(=O)[C@H](Cc1ccccc1)NC(=O)[C@@H](N)CC(=O)O (H-Asp-Phe-OMe),inactive,–,–,–,inactive,inactive,inactive,inactive,–,inactive,inactive,inactive,–,–,inactive,–,inactive,–,inactive,–
O=C(NC(Cc1cc(=O)[nH]c2ccccc12)C(=O)O)c1ccc(Cl)cc1 (stereo unspecified),inactive,–,–,9.35 µM (active),inactive,inactive,–,inactive,–,–,14.8 µM (active),inactive,–,–,inactive,–,–,inactive,–,inactive
C=CCc1cc(OC)c(O)c(C(=O)NCCO)c1,inactive,inactive,–,–,inactive,–,inactive,inactive,–,inactive,inactive,–,–,inactive,inactive,–,–,–,–,–
CCC1=C(C)CN(C(=O)NCCc2ccc(S(=O)(=O)NC(=O)NC3CCC(C)CC3)cc2)C1=O (stereo unspecified),inactive,–,inactive,–,inactive,inactive,inactive,inactive,inactive,inactive,inactive,–,inactive,inactive,inactive,inactive,inactive,–,–,inactive
COc1cc2c(cc1OC)C1CC(=O)C(CC(C)C)CN1CC2 (stereo unspecified),inactive,–,inactive,–,inactive,–,–,inactive,inactive,–,–,–,20.9 µM (active),inactive,inactive,–,–,–,–,inactive
COc1cc(C(C)=O)ccc1OCCCN1CCC(c2noc3cc(F)ccc23)CC1,inactive,1.87 µM (active),16.6 µM (active),–,18.7 µM (active),–,–,16.6 µM (active),inactive,–,6.62 µM (active),–,–,0.0074 µM (active),–,–,–,–,–,–
CC(C)[N+]1(C)[C@@H]2CC[C@H]1CC(OC(=O)C(CO)c1ccccc1)C2 (stereo partly specified),inactive,–,–,–,–,inactive,inactive,inactive,inactive,inactive,inactive,–,–,inactive,inactive,14.8 µM (active),16.6 µM (active),–,–,14.8 µM (active)
Nc1cc(C(Cl)=C(Cl)Cl)c(S(N)(=O)=O)cc1S(N)(=O)=O,inactive,inactive,–,–,inactive,inactive,0.059 µM (active),inactive,inactive,inactive,–,–,–,inactive,inactive,–,–,–,11.8 µM (active),–
Cc1cc2c(s1)Nc1ccccc1N=C2N1CCN(C)CC1,inactive,3.32 µM (active),inactive,–,inactive,–,–,inactive,inactive,inactive,–,–,–,inactive,inactive,–,–,inactive,–,–
O=C(OC1C[C@H]2CC[C@@H](C1)[N+]21CCCC1)C(O)(c1ccccc1)c1ccccc1 (stereo partly specified),inactive,–,–,–,inactive,–,inactive,inactive,inactive,–,inactive,inactive,inactive,inactive,inactive,inactive,inactive,–,inactive,inactive
COc1cc2nc(N3CCN(C(=O)C4CCCO4)CC3)nc(N)c2cc1OC (stereo unspecified),inactive,inactive,–,–,inactive,inactive,inactive,inactive,–,–,–,–,–,–,–,1.48 µM (active),16.6 µM (active),–,–,–
